# Reference: PubChem BioAssay (NCATS)
# Results filed as inconclusive are left out. A number with no mark means an inactive call. The call rests on the fitted dose curve; in most records, active means well fitted inhibition curve with a large enough effect; inconclusive means small, poorly fitted or top-dose-only effect; inactive means no such curve, though single readings can be large or run the other way.
# Target: Papain (Carica papaya) (UniProt P00784)
# Assay: Primary qHTS assay for inhibitors of the protease papain (AID 1645873);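 further: papain turnover of Z-FR-AMC read as the AMC fluorescence gain over 10 min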
# Settings: papain Z-FR-AMC cleavage, AMC fluorescence; series mostly up to 49.8 µM; activity change, negative = inhibition: at the top concentration
# On the % scale 0 is the no-effect control and ±100 the full control effect.
# Papain (Carica papaya), sequence (P00784 whole entry, looked up): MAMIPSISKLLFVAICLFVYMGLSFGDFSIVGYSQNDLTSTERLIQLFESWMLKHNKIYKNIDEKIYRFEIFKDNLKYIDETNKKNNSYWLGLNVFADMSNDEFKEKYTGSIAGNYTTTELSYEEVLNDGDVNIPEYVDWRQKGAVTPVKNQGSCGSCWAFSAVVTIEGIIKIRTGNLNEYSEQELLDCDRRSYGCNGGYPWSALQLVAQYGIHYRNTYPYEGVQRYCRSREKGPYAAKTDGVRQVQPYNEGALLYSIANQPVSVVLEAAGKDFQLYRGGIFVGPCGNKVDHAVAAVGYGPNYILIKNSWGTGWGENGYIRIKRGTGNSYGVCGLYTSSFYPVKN
row,Structure (SMILES),"activity change, negative = inhibition"
1,CCn1cnc2c(Nc3cccc(Cl)c3)nc(N[C@@H]3CCCC[C@@H]3N)nc21,-4.23%
2,O=S1(=O)N(CCN2CC=C(c3c[nH]c4cc(F)ccc34)CC2)c2cccc3c2N1CCC3,-17.9%
3,CN1CCc2cccc(Cl)c2CC1,13.4%
4,CC(C)(C)OC(=O)NC1[C@H]2CNC[C@@H]12 (some centres not stated),-14.1%
5,CC(Cc1ccc(OCC(=O)O)cc1)NCC(O)c1cccc(Cl)c1 (configuration not stated),0.63%
6,COc1ccc2c(c1)C13CCCCC1C(C2)N(C)CC3 (configuration not stated),-1.35%
7,CC(N)[C@H](O)c1ccc(O)c(O)c1 (some centres not stated),0.09%
8,CCCN1CC[C@@H]2c3cc(O)ccc3CC[C@@H]21,-10.9%
9,CN1CC[C@@]2(C)c3cc(O)ccc3N(C)C12 (some centres not stated),0.81%
10,CCS(=O)(=O)Nc1cccc(C(=C2CCCCC2)c2cnc[nH]2)c1,-5.49%
11,NC(=O)c1ccc(OCC(O)CN2CC=C(c3ccc(F)cc3)CC2)cc1 (configuration not stated),1.35%
12,OC1CCCCC1N1CCC(c2ccccc2)CC1 (configuration not stated),-2.79%
13,Cc1c2ccncc2c(C)c2c1[nH]c1ccccc12,-26%
14,CC1(C(=O)O)C2CCC(O2)C1(C)C(=O)O (configuration not stated),15.9%
15,C#CCN[C@H](C)Cc1ccccc1,39.5%
16,c1ccc2cc(CC3=NCCN3)ccc2c1,-2.61%
17,NNC(=O)c1ccc(O)cc1,1.71%
18,C[N+]1(C)CCc2cc3c(cc2[C@H]1[C@@H]1OC(=O)c2c1ccc1c2OCO1)OCO3,7.47%
19,CCCC[N+]1(C)C2CC(OC(=O)[C@H](CO)c3ccccc3)CC1C1OC12 (some centres not stated),2.07%

row,Structure (SMILES),"activity change, negative = inhibition"
1,Oc1ccc2c3c1O[C@H]1c4[nH]c5ccccc5c4C[C@@]4(O)C(C2)N(CC2CC2)CCC314 (some centres not stated),3.15%
2,CN(C(=O)Cc1ccc(Cl)c(Cl)c1)C(CN1CCCC1)c1cccc(OCC(=O)O)c1 (configuration not stated),-3.69%
3,C[C@H](N)Cc1cccc(C(F)(F)F)c1,13.6%
4,NCCc1c[nH]c2ccc(C(N)=O)cc12,-11.8%
5,CC(N)Cc1c[nH]c2ccc(OCc3cccs3)cc12 (configuration not stated),0.63%
6,CCNC(=O)[C@H]1O[C@@H](n2cnc3c(N)ncnc32)[C@H](O)[C@@H]1O,7.83%
7,Oc1ccc2c3c1O[C@H]1c4oc5ccccc5c4C[C@@]4(O)C(C2)N(CC2CC2)CCC314 (some centres not stated),-3.69%
8,C[N+]1(C)CCN(c2ccccc2)CC1,9.27%
9,CN1CCC(c2c[nH]c3ccc(O)cc23)CC1,33.8%
10,CCCCCCCCCCCCCC(=O)O[C@@H]1[C@@H](C)[C@@]2(O)[C@@H](C=C(CO)C[C@@]3(O)C(=O)C(C)=C[C@@H]23)C2C(C)(C)[C@@]21OC(C)=O (some centres not stated),13.4%
11,CN1CCc2cc(O)cc3c2[C@H]1Cc1ccc(O)c(O)c1-3,-6.93%
12,C[N+](C)(C)CC#CCN1CCCC1=O,-2.07%
13,CN1C2CCC1CC(OC(c1ccccc1)c1ccccc1N)C2 (configuration not stated),-8.55%
14,CCCN1CCc2cccc3c2[C@H]1Cc1ccc(O)c(O)c1-3,-1.89%
15,CCCN(CCC)C1Cc2cc(OC)c(OC)cc2C1,-17.2%
16,NCCc1ccc(S(=O)(=O)F)cc1,-3.51%
17,C[C@H](N)CN1CCc2ccc(Br)cc21,-4.77%
18,CCCN(CCC)[C@@H]1CCc2cccc(O)c2C1,31.3%
